In PubChem BioAssay (NCI):
Where “and” joins values, the source holds several entries; their conditions need not be identical. Equal entries are not always repeated. The panel holds about 83,000 compounds, 20% with a hit somewhere; the sample as a whole holds those more often.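 Interpretation: 100, growth as untreated; towards 0, rising growth inhibition; 0, no net growth; 0 to -100, cell death. Compounds scoring below 10 were considered active.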 Some structures have more than one record in an assay (separate samples or runs), and their calls can disagree. Calls of active or inactive are those of the source.

Each compound was assayed on KM12 colon (assay: NCI-60 one-dose screen, 48 h (100 = growth as untreated, 0 = no growth, -100 = all killed)). Settings: 10 µM unless noted.

Row | SMILES | growth
1 | CCN1CCN(CCNc2nccc(-c3c(-c4cccc(O)c4)nc4sccn34)n2)S1(=O)=O | 52.4% (inactive) and 68.9% (inactive)
2 | CCCCCCCCCCCCCCCc1cc(O)ccc1N | 64.2% (inactive) and 72% (inactive)
3 | CN1CCN(c2ccc3nc(-c4c(N)c5c(F)cccc5[nH]c4=O)[nH]c3c2)CC1 | 12.8% (inactive) and 13.7% (inactive)
4 | OCCN1CCN(CCCN2c3ccccc3Sc3ccc(Cl)cc32)CC1 | 71.4% (inactive) and 80.5% (inactive)
5 | NC(=S)NS(=O)(=O)c1ccc(N)cc1 | 110% (inactive)
6 | COc1cc(C(=O)N/N=C/c2ccc(N(C)C)cc2)cc(OC)c1OC | 17% (inactive)
7 | OC(CSc1ccccc1)CN1CCN(c2cccc(Cl)c2)CC1 (stereo not drawn) | 109% (inactive) and 101% (inactive)
8 | COc1cc(Nc2nc3ccccc3nc2NS(=O)(=O)c2ccc(NC(=O)c3ccc(C)c(OC)c3)cc2)cc(OC)c1 | 54% (inactive) and 13.9% (inactive)
9 | O=C(Nc1cccc(-n2ccc3c(NC(=O)c4ccccc4)nccc32)c1)c1ccc(Cl)c(C(F)(F)F)c1 | -54.5% (active) and 42.7% (inactive)
10 | CC(C(=O)O)n1cc(C#N)c(=O)[nH]c1=O (stereo not drawn) | 101% (inactive) and 107% (inactive)
11 | CC1=NN(c2ccccc2)C(=O)C1C(=O)c1ccccc1 (stereo not drawn) | 93.2% (inactive)
12 | CCOC(=O)c1c(C)oc(C)c(C(=O)OCC)c1=O | 114% (inactive) and 117% (inactive)
13 | NC(=O)NO | 100% (inactive) and 67.8% (inactive)
14 | C1CCCCNCCC1 | 115% (inactive)
15 | OC1CCC(Oc2cccc3cnc(Nc4ccc5nc[nH]c5c4)nc23)CC1 (stereo not drawn) | 1.29% (active) and 15.7% (inactive)
16 | CC(C)CNC(=O)c1ccccc1C(=O)NC1(C(=O)NCC(C)C)CCCC1 | 112% (inactive) and 104% (inactive)
17 | C=C1C(=O)O[C@H]2[C@H]1CC/C(COC(=O)NC1CCC(O)CC1)=C\CC[C@@]1(C)O[C@@H]21 (stereo partly drawn) | 96.8% (inactive) and 97.9% (inactive)
18 | O=C(O)C1C2C=CC(C2)C1C(=O)O (stereo not drawn) | 106% (inactive) and 25.4% (inactive) and 104% (inactive)
19 | CCN(CC)CCCC(C)N(Cc1ccccc1)CC(O)c1ccc(Cl)cc1 (stereo not drawn) | 103% (inactive) and 101% (inactive)

Row | SMILES | growth
20 | CC(=O)NC(Cc1ccccc1)C(=O)Oc1ccc2ccccc2c1 (stereo not drawn) | 103% (inactive) and 94.8% (inactive)
21 | O=C(Oc1cccc(OC(=O)c2ccccc2)c1)c1ccccc1 | 87.9% (inactive)
22 | CC(C)(C)c1ccc(O)c(CNC2CCCCC2)c1 | 105% (inactive) and 92.2% (inactive)
23 | Cc1cccc(/C=C\C(=O)c2ccccc2)c1 | 85.6% (inactive) and 62.7% (inactive)
24 | Cc1nnc(NC/C=C/c2ccccc2)s1 | 94.4% (inactive)
25 | Clc1ccc(NC(Nc2ccc(Cl)cc2)C(Cl)(Cl)Cl)cc1 | 48.6% (inactive) and 84.9% (inactive)
26 | COc1ccccc1NC(=O)OCC#CCOC(=O)Nc1ccccc1OC | 108% (inactive) and 91.2% (inactive)
27 | O=C1NC(=O)C2(CCc3ccccc32)N1 (stereo not drawn) | 100% (inactive) and 109% (inactive)
28 | CC(C)Cc1ccc(C(C)C(=O)NCc2ccc(Cn3c(=O)sn(CCCCl)c3=O)cc2)cc1 (stereo not drawn) | 95% (inactive) and 4.78% (active)
29 | Cn1cnc([N+](=O)[O-])c1Sc1ncnc2nc[nH]c12 | 51.2% (inactive) and 65.2% (inactive)
30 | CCCCCCCCCCCCOc1ccccc1C=O | 102% (inactive)
31 | Nc1cc2c(cc1N)-c1ccccc1C2 | 90% (inactive) and 97.1% (inactive)
32 | C[N+](C)(C)CN1C(=O)c2ccccc2C1=O | 111% (inactive)
33 | Nc1ncnc2c1ncn2C1CC(O)C(CO)O1 (stereo not drawn) | 114% (inactive) and 107% (inactive)
34 | Cc1ccc(S(=O)(=O)Nc2nc3ccccc3nc2Nc2ccc3nsnc3c2)cc1 | 48.7% (inactive) and 44.1% (inactive)
35 | CN(Cc1ccccc1)Cc1ccccc1 | 98.5% (inactive)
36 | COc1cc(C(=O)c2ccc3c(c2)OCO3)cc(OC)c1OC | 24.7% (inactive) and 27.3% (inactive)
37 | CCN(CC)CCOc1ccc(/C=N/Nc2nc3c([nH]2)c(=O)n(C)c(=O)n3C)cc1 | 109% (inactive) and 106% (inactive)
38 | O=[N+]([O-])c1ccc(Oc2ccccc2)cc1 | 101% (inactive) and 105% (inactive)
